This passage reports binding signal results from PMC7862700, “An all-to-all approach to the identification of sequence-specific readers for epigenetic DNA modifications on cytosine”.

Common to all, as to assay: DAPPL (digital affinity profiling via proximity ligation, sequencing); 10 mM Tris-HCl pH 7.5, 50 mM NaCl, 1 mM DTT, 4% glycerol, room temperature, 30 min; GST-TFs on glutathione beads, 16-mer random dsDNA library, 0.1% formaldehyde crosslink after washing; high values mean tight binding
Common to all, as to details: protein: recombinant; tags: N-terminal GST; dsDNA, one strand shown

One assay deals with T1, ERF (Homo sapiens, UniProt P50548 1-548).
T1 sequence: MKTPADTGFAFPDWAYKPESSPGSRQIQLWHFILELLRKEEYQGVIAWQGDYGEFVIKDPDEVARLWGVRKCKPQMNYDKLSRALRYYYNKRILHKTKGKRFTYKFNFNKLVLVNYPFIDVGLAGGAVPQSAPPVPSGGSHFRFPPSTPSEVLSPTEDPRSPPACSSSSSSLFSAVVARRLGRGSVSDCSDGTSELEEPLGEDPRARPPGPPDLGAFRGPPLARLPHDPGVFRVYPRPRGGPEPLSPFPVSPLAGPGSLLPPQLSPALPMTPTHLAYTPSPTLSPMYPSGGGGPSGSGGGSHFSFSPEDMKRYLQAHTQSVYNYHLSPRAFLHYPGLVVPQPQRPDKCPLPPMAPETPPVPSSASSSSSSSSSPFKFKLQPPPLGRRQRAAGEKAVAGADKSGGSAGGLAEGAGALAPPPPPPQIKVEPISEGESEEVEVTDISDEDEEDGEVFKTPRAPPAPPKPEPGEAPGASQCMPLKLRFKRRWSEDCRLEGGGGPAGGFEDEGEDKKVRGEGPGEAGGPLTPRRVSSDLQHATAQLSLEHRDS
The method, boiled down:
(§1)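 Sequencing on an Illumina NextSeq500 followed washing, crosslinking with 0.1% formaldehyde, proximity ligation (BsaI/T4 ligase, 1 h, 37 °C) and PCR amplification of pools that had been incubated for 30 min at room temperature with 200 nmole of a random double-stranded 16-mer DNA library in Tris/NaCl/DTT/glycerol buffer. Each pool held DNA-barcoded human transcription factors, expressed in yeast as GST fusions and captured on glutathione beads, plus a tag-only sample. Binding signal is a hexamer's read frequency for a factor divided by its frequency in the tag-only sample.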

The target in a further assay is T2, ETV3L (Homo sapiens, UniProt Q6ZN32 1-361).
T2 sequence: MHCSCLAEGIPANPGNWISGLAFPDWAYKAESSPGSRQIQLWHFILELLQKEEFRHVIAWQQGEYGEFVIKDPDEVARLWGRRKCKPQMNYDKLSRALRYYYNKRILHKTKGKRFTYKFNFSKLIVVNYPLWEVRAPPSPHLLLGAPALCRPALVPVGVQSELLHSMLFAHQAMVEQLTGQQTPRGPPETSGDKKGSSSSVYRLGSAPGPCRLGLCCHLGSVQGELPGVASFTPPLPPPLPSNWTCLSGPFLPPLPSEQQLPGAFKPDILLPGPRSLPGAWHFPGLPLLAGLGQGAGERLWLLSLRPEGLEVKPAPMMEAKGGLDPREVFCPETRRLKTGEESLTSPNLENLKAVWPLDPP
The method, boiled down: as §1

For the next assay, the target named is T3, ETS2 (Homo sapiens, UniProt P15036 1-469).
T3 sequence: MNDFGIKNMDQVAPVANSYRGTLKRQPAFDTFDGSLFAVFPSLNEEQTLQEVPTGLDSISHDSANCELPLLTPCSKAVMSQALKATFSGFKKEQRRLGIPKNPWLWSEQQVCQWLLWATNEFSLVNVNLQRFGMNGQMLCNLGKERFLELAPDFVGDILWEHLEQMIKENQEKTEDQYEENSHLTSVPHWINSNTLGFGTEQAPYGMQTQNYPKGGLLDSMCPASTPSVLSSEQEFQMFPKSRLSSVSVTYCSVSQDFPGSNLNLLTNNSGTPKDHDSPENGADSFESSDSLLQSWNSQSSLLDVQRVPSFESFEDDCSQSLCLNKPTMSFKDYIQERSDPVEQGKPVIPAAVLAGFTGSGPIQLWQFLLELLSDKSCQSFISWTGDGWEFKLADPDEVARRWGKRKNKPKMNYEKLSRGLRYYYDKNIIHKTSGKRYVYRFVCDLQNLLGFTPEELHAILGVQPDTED
The method, boiled down: as §1

In a further assay the target is T4, SPDEF (Homo sapiens, UniProt O95238 1-335).
T4 sequence: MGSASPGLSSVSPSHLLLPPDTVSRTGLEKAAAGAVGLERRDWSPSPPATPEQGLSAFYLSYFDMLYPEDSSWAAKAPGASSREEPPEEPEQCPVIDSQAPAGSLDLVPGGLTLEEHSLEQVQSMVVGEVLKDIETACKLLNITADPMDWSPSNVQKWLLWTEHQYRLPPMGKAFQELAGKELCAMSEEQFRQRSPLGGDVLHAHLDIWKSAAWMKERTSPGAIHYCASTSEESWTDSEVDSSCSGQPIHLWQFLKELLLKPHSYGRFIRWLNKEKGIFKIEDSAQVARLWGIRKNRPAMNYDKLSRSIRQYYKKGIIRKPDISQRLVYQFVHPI
A digest of the protocol:
as §1

The target in a further assay is T5, ETV7 (Homo sapiens, UniProt Q9Y603 1-341).
T5 sequence: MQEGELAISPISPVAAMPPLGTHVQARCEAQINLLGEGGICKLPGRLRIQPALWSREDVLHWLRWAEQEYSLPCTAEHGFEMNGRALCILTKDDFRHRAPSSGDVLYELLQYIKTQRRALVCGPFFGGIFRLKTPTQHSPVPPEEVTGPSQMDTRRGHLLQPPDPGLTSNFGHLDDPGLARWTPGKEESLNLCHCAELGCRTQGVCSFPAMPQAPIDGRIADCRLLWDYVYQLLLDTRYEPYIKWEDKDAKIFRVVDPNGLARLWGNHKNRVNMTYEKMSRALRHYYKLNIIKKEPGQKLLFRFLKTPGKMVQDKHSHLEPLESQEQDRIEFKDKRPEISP
The method, boiled down:
as §1

The target in the next assay is T6, ELF5 (Homo sapiens, UniProt Q9UKW6-2 1-255).
T6 sequence: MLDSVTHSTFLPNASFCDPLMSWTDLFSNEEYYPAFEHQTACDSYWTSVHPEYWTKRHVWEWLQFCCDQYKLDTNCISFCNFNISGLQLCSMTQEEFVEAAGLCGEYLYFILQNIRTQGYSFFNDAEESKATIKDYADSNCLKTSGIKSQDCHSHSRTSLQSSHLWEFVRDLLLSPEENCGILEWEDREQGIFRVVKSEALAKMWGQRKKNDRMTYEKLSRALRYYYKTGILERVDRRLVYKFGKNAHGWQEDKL
A digest of the protocol:
as §1

The target of a further assay is T7, ETV3 (Homo sapiens, UniProt P41162-2 1-143).
T7 sequence: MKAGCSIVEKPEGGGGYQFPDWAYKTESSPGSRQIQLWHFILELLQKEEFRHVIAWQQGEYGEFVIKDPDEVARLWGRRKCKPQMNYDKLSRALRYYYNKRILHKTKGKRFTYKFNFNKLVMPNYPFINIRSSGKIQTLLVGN
A digest of the protocol: as §1

For the next assay, the target named is ETV6 (Homo sapiens, UniProt P41212 1-452). A digest of the protocol:
as §1

ETV6, sequence (P41212 whole entry): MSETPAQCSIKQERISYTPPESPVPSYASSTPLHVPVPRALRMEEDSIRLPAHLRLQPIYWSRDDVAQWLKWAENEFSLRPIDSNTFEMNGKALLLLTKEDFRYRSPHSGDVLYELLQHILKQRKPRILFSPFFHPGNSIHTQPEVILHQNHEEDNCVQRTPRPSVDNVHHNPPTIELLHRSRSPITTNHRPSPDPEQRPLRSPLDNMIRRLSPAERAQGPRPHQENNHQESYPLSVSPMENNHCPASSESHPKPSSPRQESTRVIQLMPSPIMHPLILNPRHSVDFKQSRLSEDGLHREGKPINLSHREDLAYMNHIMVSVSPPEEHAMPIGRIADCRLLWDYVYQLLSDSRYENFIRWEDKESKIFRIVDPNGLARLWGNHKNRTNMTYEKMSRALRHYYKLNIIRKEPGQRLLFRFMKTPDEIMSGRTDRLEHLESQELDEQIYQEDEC

Consider TAATAA, for which the binding signal with ERF was 1.28 fold enrichment (6-mer frequency, TF over GST control); with ETV3L, 1.24 fold enrichment (6-mer frequency, TF over GST control); with ETS2, 1.21 fold enrichment (6-mer frequency, TF over GST control); with SPDEF it was 1.19 fold enrichment (6-mer frequency, TF over GST control); in the assay with ETV7 it was 1.14 fold enrichment (6-mer frequency, TF over GST control); with ELF5, 1.15 fold enrichment (6-mer frequency, TF over GST control). For the same sequence, the binding signal in the assay with ETV3 was 1.11 fold enrichment (6-mer frequency, TF over GST control); in the assay with ETV6 it was 1.17 fold enrichment (6-mer frequency, TF over GST control).
Take CCTAAT: the binding signal with ERF was 1.24 fold enrichment (6-mer frequency, TF over GST control); in the assay with ETV3L, 1.33 fold enrichment (6-mer frequency, TF over GST control); with ETS2 it was 1.33 fold enrichment (6-mer frequency, TF over GST control); with SPDEF, 1.36 fold enrichment (6-mer frequency, TF over GST control); in the assay with ETV7, 1.31 fold enrichment (6-mer frequency, TF over GST control); with ELF5, 1.25 fold enrichment (6-mer frequency, TF over GST control). The binding signal in the assay with ETV3 is 1.22 fold enrichment (6-mer frequency, TF over GST control); with ETV6, 1.31 fold enrichment (6-mer frequency, TF over GST control).
As for GAAATA, the binding signal was 1.45 fold enrichment (6-mer frequency, TF over GST control) with ERF; 1.48 fold enrichment (6-mer frequency, TF over GST control) with ETV3L; 1.51 fold enrichment (6-mer frequency, TF over GST control) with ETS2; 1.52 fold enrichment (6-mer frequency, TF over GST control) in the assay with SPDEF; 1.6 fold enrichment (6-mer frequency, TF over GST control) with ETV7; 1.73 fold enrichment (6-mer frequency, TF over GST control) with ELF5. Also, the binding signal with ETV3 is 1.54 fold enrichment (6-mer frequency, TF over GST control); with ETV6, 1.75 fold enrichment (6-mer frequency, TF over GST control).
With GGTATT, the binding signal is 1.2 fold enrichment (6-mer frequency, TF over GST control) with ERF; 1.18 fold enrichment (6-mer frequency, TF over GST control) with ETV3L; 1.2 fold enrichment (6-mer frequency, TF over GST control) with ETS2; 1.27 fold enrichment (6-mer frequency, TF over GST control) with SPDEF; 1.24 fold enrichment (6-mer frequency, TF over GST control) in the assay with ETV7; 1.16 fold enrichment (6-mer frequency, TF over GST control) with ELF5. The binding signal with ETV3 was 1.12 fold enrichment (6-mer frequency, TF over GST control); with ETV6, 1.24 fold enrichment (6-mer frequency, TF over GST control).
On to ATTCAC, for which the binding signal with ERF is 1.21 fold enrichment (6-mer frequency, TF over GST control); in the assay with ETV3L, 1.21 fold enrichment (6-mer frequency, TF over GST control); with ETS2 it was 1.29 fold enrichment (6-mer frequency, TF over GST control); with SPDEF it was 1.21 fold enrichment (6-mer frequency, TF over GST control); in the assay with ETV7, 1.24 fold enrichment (6-mer frequency, TF over GST control); with ELF5, 1.19 fold enrichment (6-mer frequency, TF over GST control). For the same sequence, the binding signal with ETV3 was 1.23 fold enrichment (6-mer frequency, TF over GST control); with ETV6 it was 1.17 fold enrichment (6-mer frequency, TF over GST control).
For TCGTCT, the binding signal in the assay with ERF is 1.4 fold enrichment (6-mer frequency, TF over GST control); with ETV3L, 1.43 fold enrichment (6-mer frequency, TF over GST control); with ETS2, 1.46 fold enrichment (6-mer frequency, TF over GST control); with SPDEF, 1.37 fold enrichment (6-mer frequency, TF over GST control); in the assay with ETV7, 1.21 fold enrichment (6-mer frequency, TF over GST control); in the assay with ELF5 it was 1.32 fold enrichment (6-mer frequency, TF over GST control). Also, the binding signal with ETV3 was 1.23 fold enrichment (6-mer frequency, TF over GST control); with ETV6, 1.34 fold enrichment (6-mer frequency, TF over GST control).
TCCCCC: the binding signal with ERF was 1.45 fold enrichment (6-mer frequency, TF over GST control); with ETV3L, 1.43 fold enrichment (6-mer frequency, TF over GST control); in the assay with ETS2, 1.42 fold enrichment (6-mer frequency, TF over GST control); with SPDEF it was 1.35 fold enrichment (6-mer frequency, TF over GST control); with ETV7, 1.52 fold enrichment (6-mer frequency, TF over GST control); in the assay with ELF5 it was 1.7 fold enrichment (6-mer frequency, TF over GST control). The binding signal with ETV3 was 1.51 fold enrichment (6-mer frequency, TF over GST control); in the assay with ETV6, 1.56 fold enrichment (6-mer frequency, TF over GST control).
With AATACT, the binding signal was 1.19 fold enrichment (6-mer frequency, TF over GST control) with ERF; 1.24 fold enrichment (6-mer frequency, TF over GST control) with ETV3L; 1.23 fold enrichment (6-mer frequency, TF over GST control) with ETS2; 1.15 fold enrichment (6-mer frequency, TF over GST control) with SPDEF; 1.31 fold enrichment (6-mer frequency, TF over GST control) in the assay with ETV7; 1.37 fold enrichment (6-mer frequency, TF over GST control) with ELF5. Moreover, the binding signal is 1.28 fold enrichment (6-mer frequency, TF over GST control) with ETV3 and 1.4 fold enrichment (6-mer frequency, TF over GST control) with ETV6.
